# Data published in ChEMBL document CHEMBL3988442, “University of Dundee, Small-Polar-MMV Screening Library” (2021).
# Out of some 48,000 compounds screened, about 13,000 (27%) showed an effect of 50% or more. The list shows a part of the results.
# System: Wolbachia pipientis
# Assay: Anti-Wolbachia Cell-Based Screen
# Assay type: functional
# Parameters: scale not given: in the data most compounds retested in dose-response had high values
# Settings: 5 µM
row,SMILES,Percent Effect
1,CNS(=O)(=O)c1cccc(C(C)NCc2ccncc2)c1 (centres undefined),-20.6%
2,CCN1CCN(C(=O)c2nc(C)n(-c3ccccc3Cl)n2)CC1,7.919%
3,CCc1nnc(C(C)N2CCN(CCC(=O)NC3CC3)CC2)o1 (centres undefined),108.9%
4,CCOC(=O)C1(CCOC)CCCN(Cc2nccn2CC)C1 (centres undefined),-2.653%
5,O=C(CCCc1nc2ccccc2[nH]1)N1CCCC1c1ccncc1 (centres undefined),8.641%
6,CC(C)COC(C)C(=O)NCc1ccc(Cn2ccnc2)cc1 (centres undefined),0.5486%
7,Cn1ccnc1CN1CCC2(COCCN(Cc3ccsc3)C2)C1 (centres undefined),14.38%
8,O=c1cc(N2CCCCC2)cnn1Cc1noc(C2CCCO2)n1 (centres undefined),-0.8561%
9,COc1cccc(CN2CC[C@H](c3nnc(-c4ccco4)o3)C2)c1,18.39%
10,Cc1ccc(-n2c(C)nnc2SCC(O)COCc2ccco2)cc1 (centres undefined),-12.77%
11,CC(=O)NCc1nnc2n1CCN(Cc1cccs1)C2.O=C(O)C(F)(F)F,-7.249%
12,Cc1ccc2c(c1)OC(C)CN2C(=O)Cc1ccc(C)nc1 (centres undefined),-1.859%
13,CN1C(=O)CCC12CCCN(C(=O)c1ccncc1F)C2.O=C(O)C(F)(F)F (centres undefined),113.9%
14,FC(F)(F)Sc1ccc(NCc2nnc(C3CC3)o2)cc1,4.65%
15,Cc1cc(N2CCN(C(=O)CCc3scnc3C)CC2)cc(C)n1,13.55%
16,CC1Cc2ccccc2N1Cc1occc1C(=O)NCC(=O)N(C)C (centres undefined),-8.438%
17,C/C(=C/c1ccccc1)CNCc1cccc(C(N)=O)c1,-6.417%
18,O=C(c1cc[nH]n1)N1CCC(c2nccn2Cc2ccncc2)CC1,-13.9%
19,O=C(CCC(=O)N1CCOCC1)NCc1cccnc1-n1cccn1,4.294%
20,Cc1noc(C)c1CN(C)C(=O)NC(C)c1cccs1 (centres undefined),-8.281%
21,CCN(CC)C1CCN(C(=O)Nc2cc(F)c(OC)c(F)c2)C1 (centres undefined),-0.1207%
22,COCCn1ccc2c(cnc3nc(SC)nn32)c1=O,167%

row,SMILES,Percent Effect
1,CCc1cnc(CN2CCC(N(C)Cc3noc(C)n3)C2)o1 (centres undefined),97.22%
2,Cn1cc(C(=O)N2CC[C@@H]3[C@@H]2CCN3Cc2cccc(C#N)c2)cn1.O=C(O)C(F)(F)F,-1.669%
3,O=S1(=O)COCCN1Cc1ccc(Cl)c(F)c1,-18.76%
4,O=C(NCCCn1cccn1)C1CCC(=O)N(Cc2ccccc2F)C1 (centres undefined),-2.925%
5,COC1COC2(CCN(S(=O)(=O)c3ccc(F)cc3)CC2)C1 (centres undefined),-4.083%
6,CN(CCO)Cc1cc(Cl)ccc1OCC(O)CN1CCCCCC1 (centres undefined),92.98%
7,CCOC(C)C(=O)NCCNS(C)(=O)=O (centres undefined),99.51%
8,O=C(O)C(F)(F)F.O[C@@H]1CCN(CC2CCOC2)[C@H]1Cc1ccccc1 (some centres undefined),-6.584%
9,Cc1cc(C(C)(O)CNC(=O)C2(C)CCCC2)c(C)o1 (centres undefined),-0.4765%
10,O=C(NCC1CC1)c1nc(COc2ccc3c(c2)OCO3)no1,5.191%
11,CN(CCc1ccccc1)C(=O)c1cc(CN2CCC(O)CC2)on1,-17.23%
12,COc1ccc2c3c1CN(S(C)(=O)=O)CC3=CC(C)(C)CO2,106.6%
13,COc1cccc(CC2CN(C3CCN(C(C)=O)CC3)CCO2)c1 (centres undefined),-14.95%
14,O=C(c1ccc2c(c1)COC2)N1CCC(Nc2cccnn2)CC1,2.056%
15,O=S(=O)(Cc1ccccc1Cl)NCCCN1CCCC1,-15.99%
16,O=C(N1CCOCC1)N1CCN(c2ccncc2Cl)CC1,-18.06%
17,COC(=O)c1ccc(-c2noc(CN(CCO)Cc3cccs3)n2)cc1,109.2%
18,Cc1noc(C)c1CC(=O)N1CCC(c2ccn3nccc3n2)CC1,116.9%
19,Cn1ccnc1CNc1c(F)cccc1-n1cccn1,-3.206%
20,O=C(C1=CCCC1)N1CC[C@]2(C[C@H](OCc3cccnc3)CO2)C1.O=C(O)C(F)(F)F,-2.821%
21,COCCOc1ncccc1C(=O)N(C)c1ccc(OC)c(OC)c1,-8.68%
22,CCCOc1ccccc1CN[C@@H]1CCC[C@H]1Cc1cc(C)no1.O=C(O)CC(O)(CC(=O)O)C(=O)O,112%

row,SMILES,Percent Effect
1,Cc1ccsc1CN1C[C@@H]2COC[C@]2(COCC(=O)N(C)C)C1.O=C(O)C(F)(F)F,107.4%
2,Cc1cccc(NCc2nn(C)c(=O)[nH]2)c1,-1.788%
3,O=C(c1cncc(N2CCC(O)(CO)CC2)n1)N1CCCC1,-6.183%
4,O=C(CNC(=O)c1cnc2ccccc2c1O)NCCCn1ccnc1,9.933%
5,CN(C)CC1CN(Cc2cc(Cl)cc3cccnc23)CCO1 (centres undefined),-1.777%
6,CCc1n[nH]c(C2CN(C(=O)c3cnns3)CCO2)n1 (centres undefined),-10.08%
7,Cn1ncc2c(=O)[nH]c(N3CCN(C(=O)c4ccsc4)CC3)nc21,8.888%
8,COc1ccc(C)cc1NC(=O)Cn1nc(C)c(C#N)c1N,-0.6679%
9,COc1c(C)cc(S(=O)(=O)NCC2CNCCOC2)cc1C (centres undefined),-7.949%
10,O=C(CCNc1ncccn1)NCc1ccc(Br)s1,9.501%
11,CCNC(=O)NC1CN(Cc2ccncc2Cl)C[C@@H]1OC (some centres undefined),-18.14%
12,CNC(=O)CN1CCC(CN(C)Cc2ccncc2Cl)CC1,104.1%
13,O=C(O)CC(O)(CC(=O)O)C(=O)O.c1ccc(CC2CCN(Cc3ccnc(-c4cccnc4)n3)CC2)cc1,2.968%
14,CN(C)Cc1cc(C2CCN(C(=O)C3CC34CCC4)CC2)nn1C.Cl (centres undefined),106.1%
15,Cn1cccc1CN1CCC2(CC1)CN(c1ccccc1)C(=O)CO2.O=C(O)C(F)(F)F,80.65%
16,COc1ccc(F)c(CN2CCCC3(CCN(C4CCOCC4)C3)C2)c1 (centres undefined),-3.304%
17,CCCS(=O)(=O)N1CCN(CC(F)(F)F)CC1,16.36%
18,Cc1nc(CC(=O)N2CCC(c3ccn4nccc4n3)CC2)cs1,100.2%
19,Cc1nc(CN2CCC3(CCCN(Cc4ccoc4)C3)C2=O)cs1.O=C(O)C(F)(F)F.O=C(O)C(F)(F)F (centres undefined),117.4%
20,COCC(=O)N1CCC2(CC1)CC(CC(=O)NC1CC1)c1ccccc12 (centres undefined),-16.01%
21,CCCc1nc(C)c(C(=O)NC2CCN(c3ncccn3)CC2)s1,-4.746%
22,CNc1cccc(CC2COCCN(C(=O)c3cncs3)C2)n1 (centres undefined),126.5%

row,SMILES,Percent Effect
1,O=C(C1CC1)N1CCCN(c2ncnc3c2CCNCC3)CC1,-5.367%
2,Nc1no[n+]([O-])c1C(=O)NCc1cccnc1,115%
3,CSc1nccc(-c2cccc(-c3ccn(CC4COCCO4)n3)c2)n1 (centres undefined),-11.46%
4,CCOc1ccccc1-n1c(C2CC2)n[nH]c1=O,101.4%
5,COc1ncnc(N)c1CNCC(C)Oc1ccccc1Cl (centres undefined),-1.664%
6,Cc1c(Br)cccc1C(=O)NC(C)CN1CCCC1=O (centres undefined),-7.738%
7,CCSCCC(=O)NCc1cnn(-c2ccc(F)cc2F)c1,1.546%
8,CO[C@H]1CN(Cc2cc(F)ccc2F)CC[C@@]12CCCO2,118.4%
9,CN1C[C@@H](C(=O)N2CCCOCC2)[C@@]2(CCc3ccccc3C(=O)N2)C1,-5.089%
10,N#Cc1cccnc1N1CCCN(CC(=O)N2CCNC(=O)C2)CC1,-3.438%
11,Cc1oc(CN(C)C(=O)c2ccc(Br)cc2)cc1C(=O)O,5.692%
12,CC(=O)N1N=C(c2ccccc2)OC1C(=O)NCCN(C(C)C)C(C)C (centres undefined),125.8%
13,Nc1ccc(C(=O)N2CCC(Oc3cccc(C(F)(F)F)c3)CC2)cn1,-4.227%
14,O=C(O)C(F)(F)F.c1csc(CN2CCc3ncnc(C4CCOC4)c3CC2)c1 (centres undefined),-9.496%
15,CC(C)C[C@H](NC(=O)Cc1csc(-c2cccc(Cl)c2)n1)C(=O)O,111.7%
16,CCN(CC)C(=O)Cn1c(-c2ccc(Cl)cc2)nc(C)c(CCO)c1=O,119.6%
17,CCN(Cc1ccoc1)C(=O)c1cc(S(N)(=O)=O)c(C)o1,-22.47%
18,C=C(C)CN(CC)Cc1nc(C(C)(C)C)no1,1.625%
19,CCOC(=O)C1CN(S(=O)(=O)CC)Cc2ncn(CC)c21 (centres undefined),10.83%
20,COc1cccc(COCC(=O)NC(C(N)=O)c2ccccc2F)c1 (centres undefined),9.878%
21,CS(=O)(=O)N1CCC2(COCc3cnc(-c4ccccc4)nc32)C1 (centres undefined),3.211%
22,COc1ccc(OC)c(NC(=O)c2c(C)cn(C)c2CC(=O)O)c1,111%

row,SMILES,Percent Effect
1,Cc1ccc(C)c(S(=O)(=O)NCCNc2ccc(-n3cccc3)nn2)c1,14.81%
2,CC(C)NC(=O)CN1CCN(CC2CCOc3ccccc3C2)CC1 (centres undefined),-2.637%
3,CCn1cc(CN2CCCN(C(=O)CCc3nccs3)CC2)cn1,73.27%
4,O=C(C1CCOCC1)N1C[C@@H]2[C@@H](C1)OCC(=O)N2Cc1ccncc1.O=C(O)C(F)(F)F,-1.521%
5,Cc1cccc(CN2CCc3ncnc(Oc4cccnc4)c3CC2)n1,126.9%
6,O=C(c1cn2cc(Cl)cnc2n1)N1CCOCC(O)(CN2CCCC2)C1 (centres undefined),-2.711%
7,Cc1cc(NC(=O)N(C)CCN2CCN(c3ccccc3)CC2)on1,-6.324%
8,Cc1cnc(N2CCN(C)CC2)nc1-c1ccnn1C,-36.32%
9,O=C(NCC1CCCO1)c1cc(COc2ccccc2F)[nH]n1 (centres undefined),-5.725%
10,Cc1cc(C2CCC2)nc(N2CCC3(CC2)OCCCC3O)n1 (centres undefined),-2.811%
11,CC(C)NC(=O)c1n[nH]c(-n2cnnc2)n1,-2.794%
12,Cc1cnn(CC2CCCN2Cc2coc(-c3cccs3)n2)c1 (centres undefined),-13.53%
13,COc1cc(C(=O)Nc2c(C)noc2C)ccc1C,5.924%
14,Cc1cccc(CNc2nnc(C(C)C)o2)c1,-24.34%
15,COc1ncnc2c1CCN(Cc1cccc(C)n1)CC2,95.16%
16,CCNC(=O)CN(Cc1ccoc1)C1CCCCC1,-9.878%
17,FC(F)(F)Cn1nnnc1SCCN1CCCCC1,-6.458%
18,CC(NCCn1cccn1)c1ccccc1F (centres undefined),17.82%
19,CCOc1ccccc1CC(=O)N1C[C@@H](C(=O)O)[C@H](c2ccncc2)C1,102.2%
20,CCc1c(O)n(C(C)CC)c(SCC(=O)c2ccccc2)nc1=O (centres undefined),125.3%
21,CN(Cc1noc(C2CC2)n1)C1CCN(CCn2cc(C#N)cn2)C1 (centres undefined),90.88%
